Laboratory results: PubChem BioAssay
Several values for one entry are separate records, joined by “and”; a condition that tells them apart may be missing. Identical values can stand only once. Inconclusive results are not listed. Activity calls are given as the source filed them.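 The calls were made as follows, unless noted: active = mean z-score across replicates of 1.96 or higher in either the MELAS or the Rieske mutant cell line; inactive = the rest.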 Peptide text beside a SMILES is read from it.

Columns and labels:
[1] = viability loss in pontine glioma line – cell-based, SU-DIPG-XXV, MIPE5.0, CellTiter-Glo, qHTS, dose response (AID 1347065; cut-off not given, nearly all actives have AC50 up to about 26 µM;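 also: cells exposed to compound for 48 hours before ATP readout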); details: CellTiter-Glo ATP luminescence
[2] = SU-DIPG-XXV glioma cell viability, MIPE5.0 library, qHTS (AID 1347068; cut-off not given, nearly all actives have IC50 up to about 30 µM;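 as to IC50: cells exposed to compound for 48 hours before viability readout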)
[3] = sensitizers of A549 cells to miR-34 induction, primary screen, imaging, A549 dox-inducible miR-34, nuclei and caspase counts (AID 1347080;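 active = compounds whose cell count with miR-34 switched on is under 0.7 times the count with it off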); details: A549 miR-34 inducible, Hoechst nuclei count, 48 h
[4] = survival rescue of mitochondrial mutant cells in low glucose, primary screen, MELAS cybrids, Rieske KO mouse fibroblasts, CellTiter-Glo (AID 1508586);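 also: z relative to plate mean and SD of compound and empty wells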
[5] = target: NAD(+) hydrolase SARM1 (Homo sapiens) (UniProt Q6SZW1); experiment: SARM1 TIR NADase inhibitors, cell lysate, NAD-Glo luminescence (AID 1508614;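 active = compound whose remaining NAD level is above about 45 nM, limit read from the data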;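 also: higher remaining NAD means stronger inhibition of SARM1 NADase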); details: SAM-TIR HEK293T lysate NADase, at 1 µM, stronger effect = higher value
Chain of NAD(+) hydrolase SARM1 (Homo sapiens) (Q6SZW1 whole entry, looked up): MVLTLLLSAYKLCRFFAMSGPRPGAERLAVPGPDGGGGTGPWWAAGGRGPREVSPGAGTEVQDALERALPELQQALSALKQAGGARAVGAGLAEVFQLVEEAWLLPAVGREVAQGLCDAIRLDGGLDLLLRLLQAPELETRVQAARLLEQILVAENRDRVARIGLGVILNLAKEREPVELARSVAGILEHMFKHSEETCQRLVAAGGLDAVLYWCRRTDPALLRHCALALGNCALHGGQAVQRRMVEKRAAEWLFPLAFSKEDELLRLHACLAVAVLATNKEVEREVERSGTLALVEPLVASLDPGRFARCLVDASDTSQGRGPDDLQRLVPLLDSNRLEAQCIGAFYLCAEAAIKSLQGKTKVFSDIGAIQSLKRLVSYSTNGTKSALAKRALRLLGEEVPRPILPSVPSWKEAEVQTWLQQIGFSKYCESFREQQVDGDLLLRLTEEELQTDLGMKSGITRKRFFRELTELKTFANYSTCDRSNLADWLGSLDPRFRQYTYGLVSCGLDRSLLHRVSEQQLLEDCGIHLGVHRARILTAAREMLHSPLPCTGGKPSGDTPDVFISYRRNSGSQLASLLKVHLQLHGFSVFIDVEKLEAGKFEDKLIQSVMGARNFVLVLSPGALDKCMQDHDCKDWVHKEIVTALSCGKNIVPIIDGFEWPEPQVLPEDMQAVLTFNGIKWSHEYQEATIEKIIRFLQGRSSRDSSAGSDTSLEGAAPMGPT

[6] = viability rescue of complex I mutant cybrids, primary screen, cell-based, galactose medium, ATP luminescence (AID 1645843;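 active = z-score of at least 1.8 in each of two replicates, scored against plate mean and spread of sample wells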;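 also: positive z means more ATP and so rescue of galactose-driven cybrid death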); details: complex I mutant cybrid cells, 72 h, stronger effect = higher value
[7] = SU-DIPG-VI glioma cell viability, MIPE4.0 library, CellTiter-Glo luminescence, qHTS (AID 1347066; cut-off not given, nearly all actives have AC50 up to about 30 µM;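 also: cells exposed to compound for 48 hours before readout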); details: CellTiter-Glo ATP luminescence
[8] = JHH-DIPG-1 glioma cell viability, MIPE5.0 library, CellTiter-Glo luminescence, qHTS (AID 1347067; cut-off not given, nearly all actives have AC50 up to about 26 µM;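 also: cells exposed to compound for 48 hours before readout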); details: JHH-DIPG-1 glioma viability, CellTiter-Glo ATP luminescence
[9] = target: Mitogen-activated protein kinase 7 (Homo sapiens) (UniProt Q13164); experiment: ERK5 transactivation activators in reporter cells, primary screen, cell-based, HTS (AID 1508626;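 active = luciferase signal above three times the same-plate solvent-only control wells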;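 also: luciferase driven by Gal4-ERK5 fusion binding five Gal4 sites before minimal TATA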); details: HeLa Gal4-ERK5 transactivation, 18 h, at 5 µM, stronger effect = higher value
Chain of Mitogen-activated protein kinase 7 (Homo sapiens) (Q13164 whole entry, looked up, the tested form may be a part): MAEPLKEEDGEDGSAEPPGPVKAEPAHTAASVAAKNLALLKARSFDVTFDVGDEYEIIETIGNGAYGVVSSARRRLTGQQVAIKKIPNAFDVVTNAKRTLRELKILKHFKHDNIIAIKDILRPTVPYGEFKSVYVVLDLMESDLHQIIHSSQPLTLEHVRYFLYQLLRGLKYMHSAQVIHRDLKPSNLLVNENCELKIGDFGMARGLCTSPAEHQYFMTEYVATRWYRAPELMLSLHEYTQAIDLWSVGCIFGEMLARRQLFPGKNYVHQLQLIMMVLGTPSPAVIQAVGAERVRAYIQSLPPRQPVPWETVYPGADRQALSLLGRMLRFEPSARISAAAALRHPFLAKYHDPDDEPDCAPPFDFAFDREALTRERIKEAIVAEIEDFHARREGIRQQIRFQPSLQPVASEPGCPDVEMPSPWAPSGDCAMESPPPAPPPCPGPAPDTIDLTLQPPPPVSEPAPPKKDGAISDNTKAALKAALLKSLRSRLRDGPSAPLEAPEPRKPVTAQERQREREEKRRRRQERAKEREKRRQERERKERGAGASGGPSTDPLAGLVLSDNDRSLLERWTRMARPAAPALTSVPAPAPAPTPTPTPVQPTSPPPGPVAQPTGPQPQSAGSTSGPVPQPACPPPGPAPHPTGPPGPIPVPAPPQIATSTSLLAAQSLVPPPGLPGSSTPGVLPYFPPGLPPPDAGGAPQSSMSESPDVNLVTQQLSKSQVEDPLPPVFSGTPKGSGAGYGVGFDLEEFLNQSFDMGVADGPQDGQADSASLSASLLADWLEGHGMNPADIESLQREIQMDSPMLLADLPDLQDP

[10] = phospholipid biosynthesis inhibitors in animal cells, primary screen, cell-based, LOPAC library, screen 4 (AID 1347384; call rule not given here); details: phospholipid biosynthesis inhibition screen, at 10 µM
[11] = stronger effect = lower value, cell number ratio, induced over uninduced
[12] = measured here: relative caspase fold change +Dox/-Dox
[13] = measured here: total cells with miR-34 induction, stronger effect = lower value
[14] = measured here: total cells without miR-34 induction
[15] = MELAS cybrid survival, CellTiter-Glo 48 h, stronger effect = higher value
[16] = Rieske KO mouse fibroblast survival, CellTiter-Glo 72 h

Row | SMILES | outcome [1] | outcome [2] | fold change [3, 11] | fold change [3, 12] | cell count [3, 13] | cell count [3, 14] | z-score [4, 15] | z-score [4, 16] | remaining NAD [5] | z-score [6] | outcome [7] | outcome [8] | luciferase signal [9] | AC50 [7] | AC50 [8] | AC50 [1] | outcome [10] | IC50 [2]
1 | C#C[C@]1(O)CC[C@H]2[C@@H]3[C@H](C)CC4=C(CCC(=O)C4)[C@H]3CC[C@@]21C | inactive | inactive | 0.908 (inactive) and 0.883 (inactive) | 0.948 and 1.2 | 5910 and 8230 | 6510 and 9320 | 0.727 (inactive) and 0.175 (inactive) | 0.291 and -0.0373 | 10 nM (inactive) | -0.015 (inactive) | – | – | – | – | – | – | – | –
2 | CCCOc1ccc(C(=O)OCCN(CC)CC)cc1N | – | inactive | – | – | – | – | 0.278 (inactive) and -0.171 (inactive) and -0.393 (inactive) | -0.35 and 0.529 and -1.27 | 10 nM (inactive) | 0.735 (inactive) and 0.01 (inactive) | inactive | inactive | 212 AU (inactive) | – | – | – | – | –
3 | CCCCOc1ccc(CC(=O)NO)cc1 | inactive | inactive | 0.904 (inactive) and 0.891 (inactive) | 1.17 and 0.62 | 7500 and 10000 | 8290 and 11200 | -0.309 (inactive) and 0.359 (inactive) | 0.677 and -0.599 | 10 nM (inactive) | – | – | – | 44 AU (inactive) | – | – | – | – | –
4 | CC1=CC(=O)c2ccccc2C1=O | – | inactive | 1.24 (inactive) and 1.04 (inactive) and 1.27 (inactive) | 0.813 and 0.493 and 0.646 | 1500 and 4940 and 494 | 1210 and 4760 and 388 | -0.194 (inactive) | -1.25 | 10 nM (inactive) | – | – | – | 128 AU (inactive) | 8.33 µM (active) | 33.2 µM (active) | – | – | –
5 | COC(=O)[C@H](Cc1ccccc1)NC(=O)[C@@H](N)CC(=O)O (H-Asp-Phe-OMe) | – | – | 0.869 (inactive) | 2.93 | 11000 | 12600 | – | – | 10 nM (inactive) | – | inactive | inactive | 36 AU (inactive) | – | – | – | – | –
6 | CO[C@@]12[C@H](COC(N)=O)C3=C(C(=O)C(C)=C(N)C3=O)N1C[C@@H]1N[C@@H]12 | – | – | 1.21 (inactive) and 1.12 (inactive) | 0.667 and 0.791 | 1280 and 1220 | 1060 and 1090 | -0.241 (inactive) | -1.21 | 10 nM (inactive) | -1.99 (inactive) | – | – | 44 AU (inactive) | – | 3.32 µM (active) | 9.34 µM (active) | – | –
7 | O=C1CCc2cc(OCCCCc3nnnn3C3CCCCC3)ccc2N1 | inactive | – | – | – | – | – | -0.457 (inactive) and 0.645 (inactive) | 0.52 and 0.278 | 10 nM (inactive) | -1.27 (inactive) and -0.71 (inactive) | – | inactive | 96 AU (inactive) | – | – | – | inactive | –
8 | C/C=C(/C(=C/C)c1ccc(O)cc1)c1ccc(O)cc1 | – | – | 0.888 (inactive) and 0.901 (inactive) | 1.32 and 1.91 | 7250 and 10300 | 8160 and 11500 | -1.21 (inactive) | -1.14 | 10 nM (inactive) | – | inactive | – | 72 AU (inactive) | – | 20.9 µM (active) | – | – | 23.5 µM (active)
9 | CN1CCC(=C2c3ccccc3C=Cc3ccccc32)CC1 | – | inactive | – | – | – | – | -0.307 (inactive) and -0.043 (inactive) and -1.41 (inactive) | -0.028 and 0.523 and -1.01 | 10 nM (inactive) | – | inactive | inactive | 20 AU (inactive) | – | – | – | inactive | –
10 | O=c1[nH]c(=O)n([C@H]2C[C@H](O)[C@@H](CO)O2)cc1F | inactive | inactive | 1.03 (inactive) | 0.977 | 4160 | 4020 | -1.41 (inactive) and 0.996 (inactive) | 1.5 and -0.252 | 10 nM (inactive) | 1.93 (active) | – | – | 12 AU (inactive) | – | – | – | – | –
11 | CC(C)(C)NC(=O)[C@H]1CC[C@H]2[C@@H]3CC[C@H]4NC(=O)C=C[C@]4(C)[C@H]3CC[C@]12C | – | inactive | 0.927 (inactive) and 0.774 (inactive) | 1.11 and 2.31 | 8640 and 8130 | 9320 and 10500 | 0.136 (inactive) and 0.187 (inactive) | 0.621 and 0.926 | 10 nM (inactive) | 0.465 (inactive) | inactive | inactive | – | – | – | – | – | –
12 | Cc1cc(C2CCCCC2)n(O)c(=O)c1 | – | – | – | – | – | – | 0.334 (inactive) and 0.408 (inactive) and 0.404 (inactive) | -0.762 and -0.715 and 0.148 | 10 nM (inactive) | – | – | – | 52 AU (inactive) | – | 2.63 µM (active) | 2.35 µM (active) | – | –
13 | COc1ccccc1N1CCN(CC(O)COc2cccc3ccccc23)CC1 (stereo not drawn) | – | inactive | – | – | – | – | – | – | 10 nM (inactive) | – | inactive | inactive | – | – | – | – | inactive | –
14 | C#CCN[C@@H]1CCc2ccccc21 | – | inactive | 0.9 (inactive) | 0.614 | 8560 | 9500 | -0.17 (inactive) | 0.336 | 10 nM (inactive) | – | inactive | inactive | – | – | – | – | – | –
15 | CN1CCN(CCCN2c3ccccc3Sc3ccc(Cl)cc32)CC1 | – | – | – | – | – | – | -0.995 (inactive) | -0.206 | 10 nM (inactive) | -1.35 (inactive) and -1.42 (inactive) | – | – | 80 AU (inactive) | 16.6 µM (active) | – | – | – | –
16 | Nc1ccc(S(=O)(=O)Nc2ccccn2)cc1 | – | – | 0.875 (inactive) and 0.859 (inactive) | 1.07 and 2.95 | 9140 and 10900 | 10400 and 12600 | -0.349 (inactive) | 0.469 | 10 nM (inactive) | – | inactive | – | 64 AU (inactive) | – | – | – | – | –
17 | Cc1onc(-c2ccccc2)c1C(=O)N[C@@H]1C(=O)N2[C@@H]1SC(C)(C)[C@@H]2C(=O)O | – | – | 0.877 (inactive) | 6.72 | 9940 | 11300 | 0.677 (inactive) and 0.0608 (inactive) | -0.0856 and 0.018 | 10 nM (inactive) | 0.945 (inactive) | inactive | – | 64 AU (inactive) | – | – | – | – | –
